# Records with an inconclusive call do not appear. Calls of active or inactive are those of the source. Rule for the calls: active = hit-call score of the fitted dose curve at least 0.9, where 1 is the maximum; inconclusive = response in the unintended direction; inactive = score below 0.9.
# What was measured:
# [1] = ACEA_AR_agonist_AUC_viability: ACEA Biosciences xCELLigence Real-Time Cell Analysis on Androgen Receptor Agonism for Viability (AID 2283775);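 for AC50: viability read 80 hours after compound addition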
# Method in brief: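 Real-time impedance tracking of 22Rv1 growth, readings every 5 min for 5 h then hourly; area-under-curve viability endpoint at 80 hours, relative to DMSO. Compounds at eight concentrations, 1:4 steps, top 100 uM, n = 2.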
# [2] = ACEA_AR_antagonist_AUC_viability: ACEA Biosciences xCELLigence Real-Time Cell Analysis on Androgen Receptor Antagonism for Viability (AID 2283776);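 note: 22Rv1 human prostate cancer cells growing on impedance electrode plates; hits lower the growth signal relative to DMSO meaning cytotoxicity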
# Method in brief: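 22Rv1 prostate cells, continuous dosing up to 100 uM final (0.5% DMSO max), duplicate plates. Growth measured by impedance; AUC at 80 h, loss of signal vs DMSO.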
compound,measurement,setting,value
S=C1NCCN1,outcome,[1],inactive
same,outcome,[2],inactive
CN(C)NC(=O)CCC(=O)O,outcome,[1],inactive
same,outcome,[2],inactive
CCc1cccc(CC)c1N(COC)C(=O)CCl,AC50,[1],50 µM (active)
same,AC50,[2],50 µM (active)
COP(=O)(OC)SCn1c(=O)oc2cc(Cl)cnc21,AC50,[1],23.7 µM (active)
same,AC50,[2],17.2 µM (active)
CC(C)[C@H](C(=O)O[C@H](C#N)c1cccc(Oc2ccccc2)c1)c1ccc(Cl)cc1,AC50,[1],17.2 µM (active)
CSc1nc(NC(C)C)nc(NC(C)C)n1,outcome,[1],inactive
same,outcome,[2],inactive
CN(C)[C@@H]1C(=O)C(C(N)=O)=C(O)[C@@]2(O)C(=O)C3=C(O)c4c(O)cccc4[C@@](C)(O)[C@H]3[C@H](O)[C@@H]12,AC50,[1],50 µM (active)
same,AC50,[2],50 µM (active)
CCOP(=S)(Oc1cnc(C(C)(C)C)nc1)OC(C)C (stereo unspecified),AC50,[1],46.3 µM (active)
same,AC50,[2],50 µM (active)
Nc1c(Cl)cc([N+](=O)[O-])cc1Cl,AC50,[1],58.4 µM (active)
same,AC50,[2],50 µM (active)
CNC(=O)ON=C(C)SC,outcome,[1],inactive
same,outcome,[2],inactive
CON=C(C(=O)OC)c1ccccc1CON=C(C)c1cccc(C(F)(F)F)c1,AC50,[1],26.4 µM (active)
same,AC50,[2],14.5 µM (active)
CC[C@H](C)[C@H]1O[C@]2(C=C[C@@H]1C)C[C@@H]1C[C@@H](C/C=C(\C)[C@@H](O[C@H]3C[C@H](OC)[C@@H](O[C@H]4C[C@H](OC)[C@@H](NC)[C@H](C)O4)[C@H](C)O3)[C@@H](C)/C=C/C=C3\CO[C@@H]4[C@H](O)C(C)=C[C@@H](C(=O)O1)[C@]34O)O2,AC50,[1],0.874 µM (active)
same,AC50,[2],1.34 µM (active)
CN1COCN(Cc2cnc(Cl)s2)C1=N[N+](=O)[O-],outcome,[2],inactive
Cc1nn(-c2cc(NS(C)(=O)=O)c(Cl)cc2Cl)c(=O)n1C(F)F,outcome,[1],inactive
same,outcome,[2],inactive
CC(C)=CC1C(C(=O)OCN2C(=O)C3=C(CCCC3)C2=O)C1(C)C (stereo unspecified),AC50,[1],44 µM (active)
same,AC50,[2],48.1 µM (active)
CCOC(=O)COc1cc(-c2nn(C)c(OC(F)F)c2Cl)c(F)cc1Cl,outcome,[1],inactive
same,AC50,[2],16.6 µM (active)
CC(=NC#N)N(C)Cc1ccc(Cl)nc1,outcome,[1],inactive
same,outcome,[2],inactive
O=C(O)c1cc(Oc2ccc(C(F)(F)F)cc2Cl)ccc1[N+](=O)[O-],AC50,[1],50 µM (active)
same,outcome,[2],inactive
CCOP(=O)(NC(C)C)Oc1ccc(SC)c(C)c1 (stereo unspecified),AC50,[1],9.92 µM (active)
same,AC50,[2],32.7 µM (active)
CCNc1nc(Cl)nc(NC(C)(C)C#N)n1,AC50,[2],27 µM (active)
CCOC(=O)CC(SP(=O)(OC)OC)C(=O)OCC (stereo unspecified),outcome,[1],inactive
same,outcome,[2],inactive
COP(=O)(OC)C(O)C(Cl)(Cl)Cl (stereo unspecified),outcome,[1],inactive
same,AC50,[2],50 µM (active)
C=C(C)[C@H]1Cc2c(ccc3c2O[C@@H]2COc4cc(OC)c(OC)cc4[C@@H]2C3=O)O1,AC50,[1],0.284 µM (active)
same,AC50,[2],0.413 µM (active)
CN(C)C(=O)Nc1cccc(C(F)(F)F)c1,outcome,[2],inactive
O=[N+]([O-])c1cc(C(F)(F)F)c(Cl)c([N+](=O)[O-])c1Nc1ncc(C(F)(F)F)cc1Cl,AC50,[1],8.38 µM (active)
same,AC50,[2],10.6 µM (active)
CCOP(=O)(OCC)Oc1cc(C)nc(C(C)C)n1,outcome,[2],inactive
CC(COc1ccc(Oc2ccccc2)cc1)Oc1ccccn1 (stereo unspecified),AC50,[1],58.9 µM (active)
same,AC50,[2],64.6 µM (active)
CSC1=N[C@@](C)(c2ccccc2)C(=O)N1Nc1ccccc1,AC50,[1],31.6 µM (active)
same,AC50,[2],18.1 µM (active)
COc1cc(OC)nc(Sc2cccc(Cl)c2C(=O)O)n1,outcome,[2],inactive
CCc1cnc(C2=NC(C)(C(C)C)C(=O)N2)c(C(=O)O)c1 (stereo unspecified),outcome,[1],inactive
same,outcome,[2],inactive
CCOP(=S)(OCC)Oc1cc(C)nc(C(C)C)n1,outcome,[1],inactive
same,outcome,[2],inactive
CSc1nnc(C(C)(C)C)c(=O)n1N,outcome,[1],inactive
same,outcome,[2],inactive
CCOP(=S)(OCC)SCCSCC,AC50,[1],78.1 µM (active)
same,AC50,[2],80.6 µM (active)
CC(Oc1cccc(Cl)c1)C(=O)O (stereo unspecified),outcome,[2],inactive
CC1(C(=O)Nc2ccc(O)c(Cl)c2Cl)CCCCC1,AC50,[1],64.9 µM (active)
same,AC50,[2],50 µM (active)
Nc1nc(N)nc(NC2CC2)n1,outcome,[2],inactive
COc1cccc(C(=O)NN(C(=O)c2cc(C)cc(C)c2)C(C)(C)C)c1C,AC50,[2],76.4 µM (active)
N#CSCSC#N,AC50,[1],7.42 µM (active)
same,AC50,[2],7.39 µM (active)
C[N+]1(C)CCCCC1,outcome,[1],inactive
same,outcome,[2],inactive
CNC(=O)Oc1cccc2c1OC(C)(C)O2,outcome,[1],inactive
same,outcome,[2],inactive
COP(=O)(OC)OC(Br)C(Cl)(Cl)Br (stereo unspecified),AC50,[1],75.1 µM (active)
same,AC50,[2],61.3 µM (active)
CC1=NNC(=O)N(/N=C/c2cccnc2)C1,outcome,[1],inactive
same,outcome,[2],inactive
CCOP(=O)(SC(C)CC)N1CCSC1=O (stereo unspecified),outcome,[2],inactive

# — PubChem BioAssay (EPA / NIEHS)
